Experimental data as given in PubChem BioAssay AID449762 (Southern Research Specialized Biocontainment Screening …, 2010).
The campaign covered roughly 330,000 compounds. About 1,900 (0.58%) were called active. Not shown: some 4% with an inconclusive outcome. The list is a sample of the results. Measured potencies and affinities stand elsewhere. A number with no mark means an inactive call. No stated cut-off is given here; in the data, inconclusive means inhibition above about 70% without an active follow-up result; inactive means below that.

Experiment: M. tuberculosis growth inhibition, HTS (AID 449762);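 further: bacterial growth assessed after seven days of incubation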
Conditions: M. tuberculosis H37Rv growth inhibition, 7H9 media; at 25 µM; active compounds read high

Going from `CN1CCN(CCc2nc3cc(NC(=O)c4ccco4)ccc3n2C)CC1` to `CC(C)Oc1ccc(C(=O)Nc2ccc(N3CCN(C(=O)c4ccco4)CC3)cc2)cc1`, the inhibition falls from 3.05% to 0.01%.

First: O=S(=O)(NCCc1cn2ccccc2n1)c1ccc(F)c(C(F)(F)F)c1
Second: N=C1C(c2nc3ccccc3[nH]2)=C(O)CN1NC(=O)COc1cccc(F)c1
The inhibition of the first is higher: -2.32% for the first, -2.89% for the second.

Compared with `CCCOc1ccc(OCCn2nc(C(=O)O)c3ccccc3c2=O)cc1`, `O=c1[nH]c(=O)n(Cc2ccc(Oc3ccccc3)cc2)cc1Br` is higher in inhibition: 1.16% for the first, 2.82% for the second.

Compared with `CC(C)C(=O)NNC(=O)CN1CCN(c2nc(-c3ccccc3)cs2)CC1`, `CCc1nnc(NC(=O)CN2CCN(c3ccccc3F)CC2)s1` is higher in inhibition: -10.4% for the first, 5.55% for the second.

Going from `CC(=O)Nc1cccc(C(=O)N2CCN(Cc3ccccc3)CC2)c1` to `CCc1nc(N2CCN(C(=O)c3ccccc3)CC2)c(C#N)c2c1COC(C)(C)C2`, the inhibition rises from -9.84% to 15.8%.

First: Cc1ccc(NCC(=O)c2ccc([N+](=O)[O-])cc2)cc1
Second: COc1ccc(C(CC(=O)c2ccc(C)cc2)Nc2ccc([N+](=O)[O-])cc2)cc1 (stereo unspecified)
The inhibition of the first is lower: 8.11% for the first, 14.3% for the second.

Going from `CC(=O)NC(CC(=O)c1ccc([N+](=O)[O-])cc1)C(Cl)(Cl)Cl` (stereo unspecified) to `CC(C)CC(=O)NC(Nc1ccc([N+](=O)[O-])cc1)C(Cl)(Cl)Cl` (stereo unspecified), the inhibition falls from 13.4% to 4.27%.

First: OC(COc1ccc(Br)cc1)Cn1ccnc1 (stereo unspecified)
Second: O=Cc1ccc(Oc2ccc(F)cc2)nc1
The inhibition of the first is lower: -0.05% for the first, 0.87% for the second.

Compared with `O=C(NN1CCOCC1)c1ccc(Cl)s1`, `Cc1ccc(S(=O)(=O)N2CCOCC2)cc1NC(=O)COC(=O)C1(C)CC1(Cl)Cl` (stereo unspecified) is higher in inhibition: -0.84% for the first, 11.2% for the second.

First: O=C(COC(=O)C1CCC1)Nc1ncc(Cl)cc1Cl
Second: CC(=O)CC(=O)NC(=NC1CCCCC1)Nc1nc(C)cc(C)n1
The inhibition of the first is lower: -10.9% for the first, 43.2% for the second.

First: COc1ccc(N2CCN(c3ccc(NC(=O)C4CCCCC4)cc3C#N)CC2)cc1
Second: COc1ccc(Cn2c(=O)[nH]c3cc(C(=O)NCCCN4CCCCC4)ccc3c2=O)cc1
The inhibition of the first is higher: 7.01% for the first, -8.19% for the second.

Going from `Clc1ccc(CNc2ccc(CNc3ncn[nH]3)cc2)cc1` to `CCC1Nc2ncnc(N3CCN(c4ccccn4)CC3)c2N(Cc2ccc(Cl)cc2)C1=O` (stereo unspecified), the inhibition rises from 2.69% to 8.22%.

Going from `Cc1cc(C)nc(Nc2ncn[nH]2)n1` to `Cc1ccn2c(=O)cc(C)nc2c1`, the inhibition falls from 6.87% to -4.1%.

Going from `CC1C(=O)N2CCCc3cc(NC(=O)C(=O)NCCc4ccc(F)cc4)cc1c32` (stereo unspecified) to `O=C1CSC2(C(=O)N3CCCc4cccc2c43)N1c1cccc(C(F)(F)F)c1` (stereo unspecified), the inhibition falls from 39.4% to -2.03%.

First: CC(C)c1nnc(NC(=O)CCC(=O)N2CCN(c3ccc(F)cc3)CC2)s1
Second: CC(C)c1nnc(NC(=O)CCC(=O)N2CCN(c3cccc(Cl)c3)CC2)s1
The inhibition of the first is lower: 6.66% for the first, 25.5% for the second.

First: Cc1[nH]ncc1N=Cc1ccc([N+](=O)[O-])cc1
Second: Cn1cccc1/C=C1/C(=O)NC(=O)N(Cc2ccc(F)cc2)C1=O
The inhibition of the first is lower: 1.43% for the first, 11.8% for the second.

First: CCOc1ccc(C(=O)CCC(=O)NCC(=O)Nc2c(C)cccc2C)cc1
Second: CCOC(=O)c1cnn(CCOC(=O)c2ccc(F)cc2)c1NC(=O)c1ccc(F)cc1
The inhibition of the first is higher: 3.97% for the first, 0.06% for the second.

Compared with `O=S(=O)(c1ccc(N2CC=C(c3ccccc3)CC2)nc1)N1CCCC1`, `CC(NC(=O)c1cccnc1)C(c1cccs1)N1CCN(c2ccccc2F)CC1` (stereo unspecified) is higher in inhibition: -10.8% for the first, -3.95% for the second.

Compared with `N=C1C(c2nc3ccccc3s2)=C(O)CN1NC(=O)c1c[nH]c2ccccc12`, `N=C1C(c2nc3ccccc3s2)=C(O)CN1C1CCCCC1` is higher in inhibition: -0.06% for the first, 8.1% for the second.

First: CCN(CC)S(=O)(=O)c1ccc2c(c1)N(CC(=O)N1CCCC1)C(=O)CO2
Second: CC(=O)OCn1ncc(N2CCOCC2)c(Br)c1=O
The inhibition of the first is lower: -1.21% for the first, -0.34% for the second.

First: O=c1oc2ccccc2cc1-c1nc(-c2ccccc2)no1
Second: Cc1cccc(-c2noc(-c3cc4ccccc4oc3=O)n2)c1
The inhibition of the first is higher: 23.8% for the first, -1.72% for the second.

First: COC(=O)c1cn(-c2ccccc2)nc1-c1ccc(OC)c(OC)c1
Second: COc1cc(N/N=C(\C)c2ccc(O)c(C)c2)nc(-c2ccccc2)n1
The inhibition of the first is lower: 3.81% for the first, 40.1% for the second.

Compared with `O=C(Nc1ccc(OCc2ccccc2)cc1)c1cccs1`, `C/C(=N\Nc1nc(C)cc(-c2ccccc2)n1)c1ccccc1` is higher in inhibition: -4.87% for the first, 9.83% for the second.

First: Cc1cccc(Nc2nc(N)c([N+](=O)[O-])c(N3CCCC(C)C3)n2)c1 (stereo unspecified)
Second: Cc1ccc(Nc2nc(N)c([N+](=O)[O-])c(N3CCC(C)CC3)n2)cc1C
The inhibition of the first is higher: 10.2% for the first, -4.24% for the second.

Going from `CC(C)(C)c1ccc(Oc2ccc(N)cn2)cc1` to `COc1cc(OC)cc(C(=O)NC2CCCN(Cc3ccc(Cl)cc3)C2)c1` (stereo unspecified), the inhibition falls from 14.1% to 7.21%.

Compared with `O=C(NCc1ccccc1Cl)c1cnc2n(c1=O)CCS2`, `Cn1cccc1/C=C1\C(=O)NC(=O)N(Cc2ccccc2)C1=O` is higher in inhibition: -6.04% for the first, 3.31% for the second.

Compared with `COC(=O)c1cc(NC(=O)CN(C)C2CCS(=O)(=O)C2)cc(C(=O)OC)c1` (stereo unspecified), `C#CC(=O)CCC1CCCN1C(=O)OC(C)(C)C` (stereo unspecified) is higher in inhibition: -0.88% for the first, 5.07% for the second.

Compared with `CN(C)P(=NC(=S)c1cccn1C)(N(C)C)N(C)C`, `Cc1ccc(-n2cccc2C(=O)NS(=O)(=O)c2ccc(C)cc2)cc1` is lower in inhibition: 0.74% for the first, -6.77% for the second.

First: Cc1cc(=O)n2ccsc2n1
Second: O=C1CC(=C(c2ccccc2)c2ccccc2)C(=O)N1CCCN1CCN(c2cccc(Cl)c2)CC1
The inhibition of the first is lower: 0.36% for the first, 59.9% for the second.

Going from `Cc1nnc(SCC(=O)NC(=O)NC(C)(C)C)n1N` to `CC1(C)Cc2c(C#N)c(N3CCOCC3)nc(Cc3ccccc3)c2CO1`, the inhibition falls from 4.56% to 1.75%.

In the case of `Cc1ccccc1N1CCN(CCCN2C(=O)CC(=C(c3ccccc3)c3ccccc3)C2=O)CC1`, the inhibition was 7.38%.
